# In all, about 5,500 compounds went through this assay and about 2,000 (36%) were called active. About 18% were inconclusive and are not listed. This is one part of the list. Unmarked numbers belong to inactive results. Rule as the data show it: active = normalized growth mostly below about 0.91 (no sharp cut-off); inconclusive = no clear call, values can overlap the other calls; inactive = mostly above about 0.92.
# Assay: chemical genetic growth profiling, strain panel (AID 1159580);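 also: tested at 20 µM; growth read once vehicle control cultures reached saturation at 30 °C; 1 = growth at the plate median or of vehicle wells; lower values mean less growth of the strain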
# Conditions: S. cerevisiae deletion strains, growth OD
compound,measurement,setting,value
CCN1CCN(c2cc3c(cc2F)c(=O)c(C(=O)O)cn3C2CC2)CC1,normalized growth,"locus YAL021C, strain ccr4, active compounds read low",1.04
same,normalized growth,"locus YAL026C, strain drs2, active compounds read low",1.01
same,normalized growth,"locus YAL030W, strain snc1, active compounds read low",1.01
same,normalized growth,"locus YBL061C, strain skt5, active compounds read low",1.01
same,normalized growth,"locus YBR009C, strain hhf1, active compounds read low",1
same,normalized growth,"locus YBR023C, strain chs3, active compounds read low",1.01
same,normalized growth,"locus YBR171W, strain sec66, active compounds read low",1.02
same,normalized growth,"locus YBR231C, strain swc5, active compounds read low",1.02
same,normalized growth,"locus YBR279W, strain paf1, active compounds read low",1.01
same,normalized growth,"locus YCL011C, strain gbp2, active compounds read low",1.01
same,normalized growth,"locus YCL016C, strain dcc1, active compounds read low",0.997
same,normalized growth,"locus YCL061C, strain MRC1, active compounds read low",1.01
same,normalized growth,"locus YCL069W, strain vba3, active compounds read low",1.01
same,normalized growth,"locus YCR088W, strain abp1, active compounds read low",1.01
same,normalized growth,"locus YDL005C, strain med2, active compounds read low",1.02
same,normalized growth,"locus YDL040C, strain nat1, active compounds read low",1.01
same,normalized growth,"locus YDR001C, strain nth1, active compounds read low",1.01
same,normalized growth,"locus YDR069C, strain doa4, active compounds read low",1
same,normalized growth,"locus YDR137W, strain rgp1, active compounds read low",0.969
same,normalized growth,"locus YDR159W, strain sac3, active compounds read low",1.01
same,normalized growth,"locus YDR195W, strain ref2",1.04
same,normalized growth,"locus YDR297W, strain sur2, active compounds read low",1.01
same,normalized growth,"locus YDR334W, strain swr1, active compounds read low",1.02
same,normalized growth,"locus YDR335W, strain msn5, active compounds read low",1.03
same,normalized growth,"locus YDR392W, strain spt3, active compounds read low",1
same,normalized growth,"locus YEL003W, strain gim4, active compounds read low",1.01
same,normalized growth,"locus YEL037C, strain rad23, active compounds read low",1.01
same,normalized growth,"locus YEL061C, strain CIN8 (second series), active compounds read low",1.02
same,normalized growth,"locus YER015W, strain faa2, active compounds read low",1.01
same,normalized growth,"locus YER016W, strain bim1, active compounds read low",0.995
same,normalized growth,"locus YER111C, strain swi4, active compounds read low",1.02
same,normalized growth,"locus YER155C, strain BEM2 (second series), active compounds read low",1.01
same,normalized growth,"locus YFR010W, strain ubp6, active compounds read low",1.01
same,normalized growth,"locus YGL167C, strain pmr1, active compounds read low",1.02
same,normalized growth,"locus YGL173C, strain kem1, active compounds read low",1
same,normalized growth,"locus YGL227W, strain vid30, active compounds read low",1.01
same,normalized growth,"locus YGL240W, strain doc1, active compounds read low",0.997
same,normalized growth,"locus YGL253W, strain hxk2, active compounds read low",1.01
same,normalized growth,"locus YHR013C, strain ard1, active compounds read low",1.04
same,normalized growth,"locus YHR027C, strain rpn1, active compounds read low",1.02
same,normalized growth,"locus YHR030C, strain SLT2, active compounds read low",0.992
same,normalized growth,"locus YHR079C, strain IRE1, active compounds read low",0.986
same,normalized growth,"locus YHR142W, strain chs7, active compounds read low",1.02
same,normalized growth,"locus YJL092W, strain hpr5, active compounds read low",1.01
same,normalized growth,"locus YJL095W, strain BCK1 (second series), active compounds read low",1.02
same,normalized growth,"locus YJL095W, strain BCK1, active compounds read low",0.995
same,normalized growth,"locus YJL115W, strain asf1, active compounds read low",0.989
same,normalized growth,"locus YJL129C, strain trk1, active compounds read low",1.03
same,normalized growth,"locus YJL154C, strain vps35, active compounds read low",1.02
same,normalized growth,"locus YJL164C, strain tpk1, active compounds read low",1.01
same,normalized growth,"locus YJL166W, strain qcr8, active compounds read low",1
same,normalized growth,"locus YJL187C, strain SWE1, active compounds read low",1.01
same,normalized growth,"locus YJR066W, strain TOR1, active compounds read low",0.962
same,normalized growth,"locus YKL160W, strain elf1, active compounds read low",1
same,normalized growth,"locus YKR026C, strain gcn3, active compounds read low",1.01
same,normalized growth,"locus YKR091W, strain srl3, active compounds read low",1
same,normalized growth,"locus YLL001W, strain dnm1, active compounds read low",1.02
same,normalized growth,"locus YLL026W, active compounds read low",1
same,normalized growth,"locus YLL041C, strain sdh2, active compounds read low",1.01
same,normalized growth,"locus YLR027C, strain aat2, active compounds read low",1.01
same,normalized growth,"locus YLR113W, strain HOG1, active compounds read low",1.03
same,normalized growth,"locus YLR221C, strain rsa3, active compounds read low",1.01
same,normalized growth,"locus YLR258W, strain gsy2, active compounds read low",1.01
same,normalized growth,"locus YLR262C, strain YPT6 (second series), active compounds read low",0.962
same,normalized growth,"locus YLR320W, strain mms22, active compounds read low",0.854 (active)
same,normalized growth,"locus YLR342W, strain FKS1, active compounds read low",1.02
same,normalized growth,"locus YLR357W, strain rsc2, active compounds read low",0.994
same,normalized growth,"locus YLR370C, strain arc18, active compounds read low",1.02
same,normalized growth,"locus YLR384C, strain iki3, active compounds read low",1
same,normalized growth,"locus YML120C, strain ndi1, active compounds read low",1.01
same,normalized growth,"locus YMR058W, strain fet3, active compounds read low",1.01
same,normalized growth,"locus YMR125W, strain sto1, active compounds read low",1.02
same,normalized growth,"locus YMR129W, active compounds read low",1.01
same,normalized growth,"locus YMR205C, strain PFK2, active compounds read low",1
same,normalized growth,"locus YMR231W, strain pep5, active compounds read low",1.02
same,normalized growth,"locus YNL071W, strain lat1, active compounds read low",1.02
same,normalized growth,"locus YNL183C, strain NPR1, active compounds read low",0.935
same,normalized growth,"locus YNL209W, strain ssb2, active compounds read low",1.03
same,normalized growth,"locus YNL248C, strain rpa49, active compounds read low",1.01
same,normalized growth,"locus YNL322C, strain KRE1 (second series), active compounds read low",1
same,normalized growth,"locus YNR049C, strain mso1, active compounds read low",1.01
same,normalized growth,"locus YOR001W, strain rrp6, active compounds read low",1.01
same,normalized growth,"locus YOR070C, strain gyp1, active compounds read low",1.02
same,normalized growth,"locus YOR080W, strain dia2, active compounds read low",0.992
same,normalized growth,"locus YOR083W, strain WHI5, active compounds read low",1.01
same,normalized growth,"locus YOR106W, strain vam3, active compounds read low",0.994
same,normalized growth,"locus YOR231W, strain MKK1, active compounds read low",0.981
same,normalized growth,"locus YOR265W, strain rbl2, active compounds read low",1.01
same,normalized growth,"locus YOR270C, strain vph1, active compounds read low",1.03
same,normalized growth,"locus YOR290C, strain snf2, active compounds read low",0.957
same,normalized growth,"locus YPL051W, strain arl3, active compounds read low",1.01
same,normalized growth,"locus YPL078C, strain atp4, active compounds read low",1.02
same,normalized growth,"locus YPL106C, strain sse1, active compounds read low",0.998
same,normalized growth,"locus YPL240C, strain hsp82, active compounds read low",1.01
same,normalized growth,"locus YPL256C, strain CLN2, active compounds read low",0.986

# Source: PubChem BioAssay AID1159580 (chemical genetic matrix, 2015)
